What all share (test): NCI-60 one-dose screen, 48 h (100 = growth as untreated, 0 = no growth, -100 = all killed)
Holding throughout (conditions): 10 µM unless noted

The subject of assay [1] is SR leukemia.
Assay [2] relates to RPMI-8226 leukemia.
In assay [3] the test system is OVCAR-5 ovarian.
In assay [4] the test system is OVCAR-4 ovarian.
Assay [5] has as its system SK-OV-3 ovarian.
The test system of assay [6] is IGROV1 ovarian.
Assay [7] relates to OVCAR-3 ovarian.
In assay [8] the test system is HS 578T breast.
The test system of assay [9] is NCI/ADR-RES ovarian.
Assay [10] deals with T-47D breast.
Assay [11] deals with BT-549 breast.
Assay [12] has as its system MDA-MB-435 melanoma.
For assay [13], the system named is SW-620 colon.
Assay [14] relates to MCF7 breast.
Assay [15] concerns HCT-116 colon.
The test system of assay [16] is HCC-2998 colon.
Assay [17] relates to KM12 colon.
Assay [18] concerns OVCAR-8 ovarian.

This is part of a sample that, as a whole, favours compounds with a hit. Of some 83,000 tested, about 20% had one in any assay.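 Note: values are percent growth. 100 is the growth of untreated cells, values between 100 and 0 indicate rising inhibition; between -100 and 0 indicates cell death.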 Unmarked numbers belong to inactive results. Activity calls are given as the source filed them. The calls were made as follows: active = growth percent below 10; inactive = the rest.

With `C[C@H](CCC(=O)NCc1ccc(C(=O)Nc2ccccc2N)cc1)[C@H]1CC[C@H]2[C@@H]3[C@@H](O)C[C@@H]4C[C@H](O)CC[C@]4(C)[C@H]3CC[C@]12C`, the growth was 63.4% in [1]; 5.86% (active) in assay [2]; 67.8% in assay [3]; 65.3% in assay [4]; 73.7% in assay [5]; 51% in assay [6]. The growth is 64.3% in assay [7]; 69.6% in assay [8]; 99.4% in [9]; 48% in assay [10]; 54.1% in [11]; 60.2% in assay [12]. Moreover, the growth in [13] is 56%; in [14], 45.7%; in assay [15], 31.2%; in assay [16] it was 89.5%; in assay [17] it was 64%.

As for `COc1cc(-c2nnc(SCc3ccc(O)c4ncccc34)n2-c2ccccc2)cc(OC)c1OC`, the growth in [1] was 15.5%; in assay [2], 3.25% (active); in assay [3], 33.2%; in assay [4] it was 6.79% (active); in assay [5], 1.71% (active); in [6] it was 8.92% (active). Besides, the growth in [7] was 6.44% (active); in assay [8], 20.3%; in assay [9] it was 0.665% (active); in assay [10] it was -0.917% (active); in assay [11], 12.8%; in assay [12] it was 10.8%. In addition, the growth was 10.3% in [13]; 2.01% (active) in [14]; 5.72% (active) in assay [15]; 22.1% in [16]; 14% in [17].

For `COc1ccc(Cn2cc3c(c2-c2cc(OC)c(OC)c(OC)c2)CCc2c(CN4CCOCC4)noc2-3)cc1`, the growth was 23.8% in [1]; 28.3% in assay [2]; 32.1% in assay [3]; 52.8% in assay [4]; 54.2% in [5]; 2.5% (active) in [7]. The growth in [8] is 15.3%; in assay [9] it was 8.51% (active); in assay [10] it was 61.5%; in assay [11], 76.8%; in [12] it was -19.9% (active); in assay [13], 30.4%. Further, the growth in assay [14] is 16.8%; in [15], 13.4%; in assay [16], 21.3%; in [17], 16.9%.

Consider `COC(=O)C[Se]C(=O)Cc1c(C)n(C(=O)c2ccc(Cl)cc2)c2ccc(OC)cc12`, for which the growth in [1] is 16.4%; in assay [18], 41.4%; in assay [3] it was 15.4%; in [4], 40.6%; in [5] it was 118%; in [6], 16.8%. Also, the growth in assay [7] is 44.7%; in assay [8], 29.8%; in assay [9], 9.78% (active); in assay [10] it was 83%; in [11], 102%; in assay [12], 39.6%. Moreover, the growth is 62.4% in assay [13]; 28.2% in [14]; 4.82% (active) in [15]; 58.3% in assay [16]; 26.4% in [17].

With `CC(=O)N1C(=S)NC(=O)C1CC(C)C` (configuration not stated), the growth in [1] is 101%; in assay [18] it was 103%; in assay [3], 100%; in [4], 99.5%; in assay [5], 101%; in [6], 104%. Moreover, the growth was 118% in assay [7]; 110% in [8]; 105% in assay [9]; 100% in assay [10]; 115% in assay [11]; 103% in [12]. Moreover, the growth in assay [13] is 102%; in [14] it was 97.7%; in assay [15], 106%; in [16] it was 108%; in assay [17], 101%.

Turning to `COc1ccc(-c2nc3ccc(-c4nnc(SCC(=O)Nc5ccc(C(=O)/C=C/c6ccc(Cl)cc6)cc5)o4)cc3[nH]2)cc1`, the growth in assay [1] was 68.2%; in assay [18], 105%; in assay [3], 99.4%; in assay [4], 103%; in [5], 112%; in assay [6] it was 87.2%. Besides, the growth in assay [7] is 113%; in assay [8], 90.6%; in [9], 107%; in [10], 92.8%; in [11] it was 98.2%; in assay [12], 99.3%. Further, the growth in [13] is 97%; in assay [14], 78%; in [15] it was 100%; in assay [16] it was 115%; in assay [17], 103%.

As for `O=C(O)c1ccc(-n2cc(CNc3cc(F)c(F)c(F)c3)c(-c3ccc(F)cc3)n2)cc1`, the growth in [1] is 78.1%; in assay [18], 83.9%; in assay [3] it was 108%; in assay [4], 95.5%; in [5], 116%; in assay [6], 91.9%. For the same molecule, the growth was 96.3% in [7]; 97.5% in [8]; 97.8% in assay [9]; 85.5% in assay [10]; 107% in [11]; 96.1% in assay [12]. Also, the growth in assay [13] was 103%; in assay [14], 58.3%; in assay [15], 88.5%; in assay [16] it was 102%; in [17], 92.9%.

Take `Nc1ncc(-c2ccc3ncnc(N4CCc5cc(F)c(F)cc54)c3c2)cn1`: the growth in assay [1] was 23.9%; in [18], 33.3%; in [3], 38.1%; in [4], 43.9%; in assay [5], 9.09% (active); in assay [6], -6.07% (active). Besides, the growth in assay [7] was 26.3%; in [8], -15.4% (active); in [9], 35.8%; in assay [10] it was 4.14% (active); in assay [11], 12.3%; in assay [12] it was 30.2%. Moreover, the growth in [13] was 54.4%; in [14], 14.4%; in [15], 28.9%; in assay [16], 31.9%; in assay [17], 45.3%.

Regarding `Cc1ccc(-c2nnc(SCc3ccc(O)c4ncccc34)n2-c2ccccc2)cc1`, the growth was 12.1% in [1]; 7.99% (active) in assay [2]; 37.5% in assay [3]; 13.8% in assay [4]; 5.69% (active) in assay [5]; 8.07% (active) in [6]. For the same molecule, the growth is 16.2% in assay [7]; -3.23% (active) in assay [8]; 2.09% (active) in assay [9]; 5.79% (active) in assay [10]; 18.4% in assay [11]; 9.9% (active) in [12]. The growth in [13] was 12.9%; in assay [14], 4.47% (active); in [15], 6.12% (active); in [16], 22.3%; in assay [17] it was 2.4% (active).

Source of the values: PubChem BioAssay (NCI).
